# In paper PMC11006913:
# Substitutions are numbered along the chain they refer to.
# How the values were obtained:
# Test in all cases: PBM; 200 nM protein, PBS
# Conditions in all cases: dsDNA, one strand shown
# PAX4 [1] = target: T1, PAX4 (Homo sapiens, UniProt O43316 9-242, R200K)
# T1 sequence: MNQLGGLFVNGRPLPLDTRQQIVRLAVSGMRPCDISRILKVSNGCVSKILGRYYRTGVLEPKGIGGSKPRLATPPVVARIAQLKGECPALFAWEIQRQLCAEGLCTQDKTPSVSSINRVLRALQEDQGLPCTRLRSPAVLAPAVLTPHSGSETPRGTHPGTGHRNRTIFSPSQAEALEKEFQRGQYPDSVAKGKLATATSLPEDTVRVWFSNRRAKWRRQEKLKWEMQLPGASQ
# PAX4 [2] = target: T2, PAX4 (Homo sapiens, UniProt O43316 9-242)
# T2 sequence: T1 sequence with K192R
# PAX4 [3] = target: T3, PAX4 (Homo sapiens, UniProt O43316 9-242, R200Q)
# T3 sequence: T1 sequence with K192Q
# PAX4 [4] = target: T4, PAX4 (Homo sapiens, UniProt O43316 9-242, F177V)
# T4 sequence: T1 sequence with F169V, K192R
# PAX4 [5] = target: T5, PAX4 (Homo sapiens, UniProt O43316 9-242, F177Y)
# T5 sequence: T1 sequence with F169Y, K192R
# PAX4 [6] = target: T6, PAX4 (Homo sapiens, UniProt O43316 9-242, R227W)
# T6 sequence: T1 sequence with K192R, R219W
# PRRX1 [7] = target: PRRX1 (Homo sapiens, UniProt P54821 80-166, F113S)
# Sequence of PRRX1 (Homo sapiens, UniProt P54821 80-166, F113S) (P54821 80-166 F113S): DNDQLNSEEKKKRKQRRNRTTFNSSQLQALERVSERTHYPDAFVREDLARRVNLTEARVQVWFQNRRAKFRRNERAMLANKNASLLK
# HOXB6 = HOXB6 (Homo sapiens, UniProt P17509 132-218, K202E)
# Sequence of HOXB6 (P17509 132-218 K202E): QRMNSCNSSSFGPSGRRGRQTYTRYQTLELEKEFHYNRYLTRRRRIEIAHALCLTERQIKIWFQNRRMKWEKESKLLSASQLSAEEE
# ALX3 [8] = target: ALX3 (Homo sapiens, UniProt O95076 139-225, N203Q)
# Sequence of ALX3 (Homo sapiens, UniProt O95076 139-225, N203Q) (O95076 139-225 N203Q): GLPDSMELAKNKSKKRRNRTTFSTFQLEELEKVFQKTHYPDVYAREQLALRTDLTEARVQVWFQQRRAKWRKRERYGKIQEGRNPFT
# ALX3 [9] = target: ALX3 (Homo sapiens, UniProt O95076 139-225, N203S)
# Sequence of ALX3 (Homo sapiens, UniProt O95076 139-225, N203S) (O95076 139-225 N203S): as the sequence (O95076 139-225 N203Q) above, with Q65S counted along it
# PRRX1 [10] = target: PRRX1 (Homo sapiens, UniProt P54821 80-166)
# Sequence of PRRX1 (Homo sapiens, UniProt P54821 80-166) (P54821 80-166): as the sequence (P54821 80-166 F113S) above, with S34F counted along it
# CRX = CRX (Homo sapiens, UniProt O43186 26-111, R41L)
# Sequence of CRX (O43186 26-111 R41L): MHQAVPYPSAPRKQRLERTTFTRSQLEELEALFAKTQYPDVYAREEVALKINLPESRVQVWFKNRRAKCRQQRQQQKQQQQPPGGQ
sequence,measurement,setting,value
CGCCCGGC,binding signal,PAX4 [1],"9.26 upbm affinity estimate (log intensity, higher = more binding, comparable within an allelic series)"
same,binding signal,PAX4 [2],"9.23 upbm affinity estimate (log intensity, higher = more binding, comparable within an allelic series)"
same,binding signal,PAX4 [3],"9.1 upbm affinity estimate (log intensity, higher = more binding, comparable within an allelic series)"
same,binding signal,PAX4 [4],"8.97 upbm affinity estimate (log intensity, higher = more binding, comparable within an allelic series)"
same,binding signal,PAX4 [5],"9.01 upbm affinity estimate (log intensity, higher = more binding, comparable within an allelic series)"
same,binding signal,PAX4 [6],"9.06 upbm affinity estimate (log intensity, higher = more binding, comparable within an allelic series)"
TGGGCCCA,binding signal,PAX4 [1],"9.53 upbm affinity estimate (log intensity, higher = more binding, comparable within an allelic series)"
same,binding signal,PAX4 [2],"9.41 upbm affinity estimate (log intensity, higher = more binding, comparable within an allelic series)"
same,binding signal,PAX4 [3],"9.57 upbm affinity estimate (log intensity, higher = more binding, comparable within an allelic series)"
same,binding signal,PAX4 [4],"9.2 upbm affinity estimate (log intensity, higher = more binding, comparable within an allelic series)"
same,binding signal,PAX4 [5],"9.37 upbm affinity estimate (log intensity, higher = more binding, comparable within an allelic series)"
same,binding signal,PAX4 [6],"9.35 upbm affinity estimate (log intensity, higher = more binding, comparable within an allelic series)"
CATGTTAG,binding signal,PAX4 [1],"10.7 upbm affinity estimate (log intensity, higher = more binding, comparable within an allelic series)"
same,binding signal,PAX4 [2],"10.8 upbm affinity estimate (log intensity, higher = more binding, comparable within an allelic series)"
same,binding signal,PAX4 [3],"10.7 upbm affinity estimate (log intensity, higher = more binding, comparable within an allelic series)"
same,binding signal,PAX4 [4],"10.1 upbm affinity estimate (log intensity, higher = more binding, comparable within an allelic series)"
same,binding signal,PAX4 [5],"10.2 upbm affinity estimate (log intensity, higher = more binding, comparable within an allelic series)"
same,binding signal,PAX4 [6],"10.3 upbm affinity estimate (log intensity, higher = more binding, comparable within an allelic series)"
AGCTGCCG,binding signal,PAX4 [1],"9.44 upbm affinity estimate (log intensity, higher = more binding, comparable within an allelic series)"
same,binding signal,PAX4 [2],"9.42 upbm affinity estimate (log intensity, higher = more binding, comparable within an allelic series)"
same,binding signal,PAX4 [3],"9.33 upbm affinity estimate (log intensity, higher = more binding, comparable within an allelic series)"
same,binding signal,PAX4 [4],"9.27 upbm affinity estimate (log intensity, higher = more binding, comparable within an allelic series)"
same,binding signal,PAX4 [5],"9.2 upbm affinity estimate (log intensity, higher = more binding, comparable within an allelic series)"
same,binding signal,PAX4 [6],"9.31 upbm affinity estimate (log intensity, higher = more binding, comparable within an allelic series)"
AGTGTTAG,binding signal,PAX4 [1],"10.5 upbm affinity estimate (log intensity, higher = more binding, comparable within an allelic series)"
same,binding signal,PAX4 [2],"10.6 upbm affinity estimate (log intensity, higher = more binding, comparable within an allelic series)"
same,binding signal,PAX4 [4],"9.92 upbm affinity estimate (log intensity, higher = more binding, comparable within an allelic series)"
same,binding signal,PAX4 [5],"10 upbm affinity estimate (log intensity, higher = more binding, comparable within an allelic series)"
same,binding signal,PAX4 [6],"10.1 upbm affinity estimate (log intensity, higher = more binding, comparable within an allelic series)"
ATAATTTA,binding signal,PRRX1 [7],"11.2 upbm affinity estimate (log intensity, higher = more binding, comparable within an allelic series)"
same,binding signal,HOXB6,"10 upbm affinity estimate (log intensity, higher = more binding, comparable within an allelic series)"
same,binding signal,ALX3 [8],"8.61 upbm affinity estimate (log intensity, higher = more binding, comparable within an allelic series)"
same,binding signal,PAX4 [4],"10.8 upbm affinity estimate (log intensity, higher = more binding, comparable within an allelic series)"
same,binding signal,PAX4 [5],"11 upbm affinity estimate (log intensity, higher = more binding, comparable within an allelic series)"
same,binding signal,PAX4 [6],"11 upbm affinity estimate (log intensity, higher = more binding, comparable within an allelic series)"
same,binding signal,ALX3 [9],"8.73 upbm affinity estimate (log intensity, higher = more binding, comparable within an allelic series)"
same,binding signal,PRRX1 [10],"13.2 upbm affinity estimate (log intensity, higher = more binding, comparable within an allelic series)"
CGTATTAG,binding signal,PAX4 [1],"11.8 upbm affinity estimate (log intensity, higher = more binding, comparable within an allelic series)"
same,binding signal,PAX4 [2],"12.3 upbm affinity estimate (log intensity, higher = more binding, comparable within an allelic series)"
same,binding signal,PAX4 [3],"11.4 upbm affinity estimate (log intensity, higher = more binding, comparable within an allelic series)"
same,binding signal,PAX4 [4],"10.6 upbm affinity estimate (log intensity, higher = more binding, comparable within an allelic series)"
same,binding signal,PAX4 [5],"11.1 upbm affinity estimate (log intensity, higher = more binding, comparable within an allelic series)"
same,binding signal,PAX4 [6],"11.1 upbm affinity estimate (log intensity, higher = more binding, comparable within an allelic series)"
same,binding signal,CRX,"10.6 upbm affinity estimate (log intensity, higher = more binding, comparable within an allelic series)"
CCGAAGCC,binding signal,PAX4 [1],"9.25 upbm affinity estimate (log intensity, higher = more binding, comparable within an allelic series)"
same,binding signal,PAX4 [2],"9.26 upbm affinity estimate (log intensity, higher = more binding, comparable within an allelic series)"
same,binding signal,PAX4 [3],"9.27 upbm affinity estimate (log intensity, higher = more binding, comparable within an allelic series)"
same,binding signal,PAX4 [4],"9.17 upbm affinity estimate (log intensity, higher = more binding, comparable within an allelic series)"
same,binding signal,PAX4 [5],"9.2 upbm affinity estimate (log intensity, higher = more binding, comparable within an allelic series)"
same,binding signal,PAX4 [6],"9.18 upbm affinity estimate (log intensity, higher = more binding, comparable within an allelic series)"
CGAATTAG,binding signal,PAX4 [1],"11.9 upbm affinity estimate (log intensity, higher = more binding, comparable within an allelic series)"
same,binding signal,PAX4 [2],"12.5 upbm affinity estimate (log intensity, higher = more binding, comparable within an allelic series)"
same,binding signal,PAX4 [3],"12 upbm affinity estimate (log intensity, higher = more binding, comparable within an allelic series)"
same,binding signal,PAX4 [4],"10.3 upbm affinity estimate (log intensity, higher = more binding, comparable within an allelic series)"
same,binding signal,PAX4 [5],"11.1 upbm affinity estimate (log intensity, higher = more binding, comparable within an allelic series)"
same,binding signal,PAX4 [6],"10.9 upbm affinity estimate (log intensity, higher = more binding, comparable within an allelic series)"
CTGAGCGC,binding signal,PAX4 [1],"9.25 upbm affinity estimate (log intensity, higher = more binding, comparable within an allelic series)"
same,binding signal,PAX4 [2],"9.2 upbm affinity estimate (log intensity, higher = more binding, comparable within an allelic series)"
same,binding signal,PAX4 [3],"9.31 upbm affinity estimate (log intensity, higher = more binding, comparable within an allelic series)"
same,binding signal,PAX4 [4],"9.15 upbm affinity estimate (log intensity, higher = more binding, comparable within an allelic series)"
same,binding signal,PAX4 [5],"9.2 upbm affinity estimate (log intensity, higher = more binding, comparable within an allelic series)"
same,binding signal,PAX4 [6],"9.27 upbm affinity estimate (log intensity, higher = more binding, comparable within an allelic series)"
CCGGGCTC,binding signal,PAX4 [1],"9.24 upbm affinity estimate (log intensity, higher = more binding, comparable within an allelic series)"
same,binding signal,PAX4 [2],"9.31 upbm affinity estimate (log intensity, higher = more binding, comparable within an allelic series)"
same,binding signal,PAX4 [3],"9.36 upbm affinity estimate (log intensity, higher = more binding, comparable within an allelic series)"
same,binding signal,PAX4 [4],"9.17 upbm affinity estimate (log intensity, higher = more binding, comparable within an allelic series)"
same,binding signal,PAX4 [5],"9.16 upbm affinity estimate (log intensity, higher = more binding, comparable within an allelic series)"
same,binding signal,PAX4 [6],"9.23 upbm affinity estimate (log intensity, higher = more binding, comparable within an allelic series)"
TATTTTAA,binding signal,PAX4 [1],"11 upbm affinity estimate (log intensity, higher = more binding, comparable within an allelic series)"
same,binding signal,PAX4 [2],"11.2 upbm affinity estimate (log intensity, higher = more binding, comparable within an allelic series)"
same,binding signal,PAX4 [3],"11 upbm affinity estimate (log intensity, higher = more binding, comparable within an allelic series)"
same,binding signal,PAX4 [5],"10.6 upbm affinity estimate (log intensity, higher = more binding, comparable within an allelic series)"
same,binding signal,PAX4 [6],"10.6 upbm affinity estimate (log intensity, higher = more binding, comparable within an allelic series)"
ATAATGCG,binding signal,PAX4 [1],"11.6 upbm affinity estimate (log intensity, higher = more binding, comparable within an allelic series)"
same,binding signal,PAX4 [5],"10.9 upbm affinity estimate (log intensity, higher = more binding, comparable within an allelic series)"
same,binding signal,PAX4 [6],"10.9 upbm affinity estimate (log intensity, higher = more binding, comparable within an allelic series)"
CGGCCGGC,binding signal,PAX4 [1],"9.17 upbm affinity estimate (log intensity, higher = more binding, comparable within an allelic series)"
same,binding signal,PAX4 [2],"9.29 upbm affinity estimate (log intensity, higher = more binding, comparable within an allelic series)"
same,binding signal,PAX4 [3],"9.07 upbm affinity estimate (log intensity, higher = more binding, comparable within an allelic series)"
same,binding signal,PAX4 [4],"9.01 upbm affinity estimate (log intensity, higher = more binding, comparable within an allelic series)"
same,binding signal,PAX4 [5],"9 upbm affinity estimate (log intensity, higher = more binding, comparable within an allelic series)"
same,binding signal,PAX4 [6],"9.07 upbm affinity estimate (log intensity, higher = more binding, comparable within an allelic series)"
ATTGATTA,binding signal,PRRX1 [7],"11.1 upbm affinity estimate (log intensity, higher = more binding, comparable within an allelic series)"
AAATTAAG,binding signal,PAX4 [1],"11.5 upbm affinity estimate (log intensity, higher = more binding, comparable within an allelic series)"
same,binding signal,PAX4 [2],"12.1 upbm affinity estimate (log intensity, higher = more binding, comparable within an allelic series)"
same,binding signal,PAX4 [3],"11.8 upbm affinity estimate (log intensity, higher = more binding, comparable within an allelic series)"
same,binding signal,PAX4 [4],"10.4 upbm affinity estimate (log intensity, higher = more binding, comparable within an allelic series)"
same,binding signal,PAX4 [5],"10.8 upbm affinity estimate (log intensity, higher = more binding, comparable within an allelic series)"
same,binding signal,PAX4 [6],"10.8 upbm affinity estimate (log intensity, higher = more binding, comparable within an allelic series)"
TAACTCAA,binding signal,PAX4 [1],"10.6 upbm affinity estimate (log intensity, higher = more binding, comparable within an allelic series)"
same,binding signal,PAX4 [2],"10.7 upbm affinity estimate (log intensity, higher = more binding, comparable within an allelic series)"
same,binding signal,PAX4 [4],"10.1 upbm affinity estimate (log intensity, higher = more binding, comparable within an allelic series)"
ATTACCCG,binding signal,PAX4 [1],"10.6 upbm affinity estimate (log intensity, higher = more binding, comparable within an allelic series)"
same,binding signal,PAX4 [2],"11 upbm affinity estimate (log intensity, higher = more binding, comparable within an allelic series)"
same,binding signal,PAX4 [4],"9.93 upbm affinity estimate (log intensity, higher = more binding, comparable within an allelic series)"
same,binding signal,PAX4 [5],"9.92 upbm affinity estimate (log intensity, higher = more binding, comparable within an allelic series)"
same,binding signal,PAX4 [6],"10.1 upbm affinity estimate (log intensity, higher = more binding, comparable within an allelic series)"
AATGCGAT,binding signal,PAX4 [1],"10.8 upbm affinity estimate (log intensity, higher = more binding, comparable within an allelic series)"
same,binding signal,PAX4 [2],"11 upbm affinity estimate (log intensity, higher = more binding, comparable within an allelic series)"
same,binding signal,PAX4 [4],"10.2 upbm affinity estimate (log intensity, higher = more binding, comparable within an allelic series)"
CGACCTGC,binding signal,PAX4 [1],"9.47 upbm affinity estimate (log intensity, higher = more binding, comparable within an allelic series)"
same,binding signal,PAX4 [2],"9.54 upbm affinity estimate (log intensity, higher = more binding, comparable within an allelic series)"
same,binding signal,PAX4 [3],"9.42 upbm affinity estimate (log intensity, higher = more binding, comparable within an allelic series)"
same,binding signal,PAX4 [4],"9.26 upbm affinity estimate (log intensity, higher = more binding, comparable within an allelic series)"
same,binding signal,PAX4 [5],"9.33 upbm affinity estimate (log intensity, higher = more binding, comparable within an allelic series)"
same,binding signal,PAX4 [6],"9.35 upbm affinity estimate (log intensity, higher = more binding, comparable within an allelic series)"
CTTCGTTC,binding signal,PAX4 [1],"9.33 upbm affinity estimate (log intensity, higher = more binding, comparable within an allelic series)"
same,binding signal,PAX4 [2],"9.37 upbm affinity estimate (log intensity, higher = more binding, comparable within an allelic series)"
same,binding signal,PAX4 [3],"9.51 upbm affinity estimate (log intensity, higher = more binding, comparable within an allelic series)"
same,binding signal,PAX4 [4],"9.56 upbm affinity estimate (log intensity, higher = more binding, comparable within an allelic series)"
same,binding signal,PAX4 [5],"9.5 upbm affinity estimate (log intensity, higher = more binding, comparable within an allelic series)"
same,binding signal,PAX4 [6],"9.58 upbm affinity estimate (log intensity, higher = more binding, comparable within an allelic series)"
